Source: PubChem BioAssay (Tox21)
Several values for one entry are separate records, joined by “and”; a condition that tells them apart may be missing. Equal entries are not always repeated. Records with an inconclusive call do not appear. Activity calls are given as the source filed them. Calls come from the whole dose curve.

How the values were obtained:
[1] = target: Acetylcholinesterase (Homo sapiens) (UniProt P22303); assay: Acetylcholinesterase (AChE) small molecule antagonists: colormetric cell-based qHTS assay (AID 1347395); note: nearly all actives have a fitted effect of over 30% in size; note: potency is the fitted concentration of half-maximal effect
Procedure, shortened: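 Quantitative HTS in attached SH-SY5Y cells: 30 min compound exposure, then 90 min with acetylthiocholine and DTNB at 37 C; colour from thiocholine reports AChE activity.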

[2] = target: Acetylcholinesterase (Homo sapiens) (UniProt P22303); assay: Acetylcholinesterase (AChE) small molecule antagonists: enzyme-based qHTS assay (AID 1347397); conditions: Potency: AChE enzyme activity inhibition; outcome: AChE enzyme activity inhibition; note: nearly all actives have a fitted effect of over 55% in size; note: potency is the fitted concentration of half-maximal effect
Procedure, shortened: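 Colorimetric DTNB read-out of thiocholine released from acetylthiocholine by recombinant human AChE (50 mU/mL as dispensed). Compounds were preincubated 30 min at RT before substrate/DTNB addition, with a 10 min RT reaction.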

[3] = target: Acetylcholinesterase (Homo sapiens) (UniProt P22303); assay: Acetylcholinesterase (AChE) small molecule antagonists: fluorescence cell-based qHTS assay (AID 1347398); conditions: Potency: AChE activity; outcome: AChE activity; note: nearly all actives have a fitted effect of over 50% in size; note: potency is the fitted concentration of half-maximal effect
Procedure, shortened: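 SH-SY5Y, 2,000 cells/well, attached overnight; cmpd 30 min 37 C; acetylthiocholine/Thiolite Green cocktail 40 min RT; fluorescence Ex/Em 490/520 nm.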

[4] = target: Acetylcholinesterase (Homo sapiens) (UniProt P22303); assay: Acetylcholinesterase (AChE) small molecule antagonists: enzyme-based qHTS assay with human liver microsomes (AID 1347399); conditions: Potency: qHTS inhibition; outcome: qHTS inhibition; note: nearly all actives have a fitted effect of over 60% in size
Procedure, shortened: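 Recombinant human AChE (50 mU/mL in the enzyme mix) and human liver microsomes (0.25 mg/mL final) were preincubated with compound and NADPH (0.25 mg/mL final) for 30 min at 37 C. Acetylthiocholine/DTNB was then added; thiocholine was read colorimetrically after 10 min at room temperature.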
% is set by controls: 0 for no effect and ±100 for the full control effect.

Chain of Acetylcholinesterase (Homo sapiens) (P22303 whole entry, looked up): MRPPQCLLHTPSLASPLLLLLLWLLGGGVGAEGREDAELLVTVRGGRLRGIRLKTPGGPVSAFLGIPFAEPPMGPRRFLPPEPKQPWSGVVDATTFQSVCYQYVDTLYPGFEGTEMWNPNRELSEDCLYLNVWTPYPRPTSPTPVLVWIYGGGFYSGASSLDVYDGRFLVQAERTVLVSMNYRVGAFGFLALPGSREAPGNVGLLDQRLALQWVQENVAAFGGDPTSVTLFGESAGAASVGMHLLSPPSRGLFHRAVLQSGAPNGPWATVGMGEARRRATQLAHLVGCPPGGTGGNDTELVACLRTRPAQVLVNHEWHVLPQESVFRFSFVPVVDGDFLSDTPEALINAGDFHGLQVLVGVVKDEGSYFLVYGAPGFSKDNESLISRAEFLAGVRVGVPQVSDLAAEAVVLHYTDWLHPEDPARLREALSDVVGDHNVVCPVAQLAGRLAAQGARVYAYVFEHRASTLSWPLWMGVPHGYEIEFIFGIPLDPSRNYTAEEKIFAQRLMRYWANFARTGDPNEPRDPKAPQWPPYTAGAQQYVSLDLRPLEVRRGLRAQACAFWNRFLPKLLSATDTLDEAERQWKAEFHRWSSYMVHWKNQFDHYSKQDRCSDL

C/C=C(\C)C(=O)OCCC(C)CCC=C(C)C (stereo not given)
inactive: Potency [1] | Potency [2] | Potency [3] | Potency [4]

CCOc1ccc(NC(=O)CC(C)=O)cc1
inactive: Potency [1] | Potency [2] | Potency [3] | Potency [4]

COc1cccc(OC)c1C(=O)N[C@@H]1C(=O)N2[C@@H]1SC(C)(C)[C@@H]2C(=O)O
inactive: Potency [1] | Potency [2] | Potency [3] | Potency [4]

Nc1ccc(O)cc1
inactive: Potency [1] | Potency [2] | Potency [3] | Potency [4]

Cc1cc(C)c(C)c(C)c1
inactive: Potency [1] | Potency [2] | Potency [3] | Potency [4]

ON=C1CCCCC1
inactive: Potency [1] | Potency [2] | Potency [3] | Potency [4]

CCCCNc1ccccc1
inactive: Potency [1] | Potency [2] | Potency [3] | Potency [4]

O=C(O)c1ccccc1S
inactive: Potency [1] | Potency [2] | Potency [3] | Potency [4]

CC(C)(c1cc(Br)c(O)c(Br)c1)c1cc(Br)c(O)c(Br)c1
active: Potency [2] 39.8 µM and 70.8 µM and 67.2 µM
inactive: Potency [1] | Potency [3] | Potency [4]

CCc1ccc(CC)cc1
inactive: Potency [1] | Potency [2] | Potency [3] | Potency [4]

COc1ccccc1N1CCN(CC(O)COc2cccc3ccccc23)CC1 (stereo not given)
inactive: Potency [1] | Potency [2] | Potency [3] | Potency [4]

O=C(O)C1(C(=O)O)CCC1.[NH2-].[NH2-].[Pt+2]
active: Potency [2] 21.9 µM
inactive: Potency [1] | Potency [3] | Potency [4]

CC(CN1CC(=O)NC(=O)C1)N1CC(=O)NC(=O)C1 (stereo not given)
inactive: Potency [1] | Potency [2] | Potency [3] | Potency [4]

Cc1ccc(NC=O)c(C)c1
inactive: Potency [1] | Potency [2] | Potency [3] | Potency [4]

CCC(C)Nc1ccc(NC(C)CC)cc1 (stereo not given)
inactive: Potency [1] | Potency [2] | Potency [4]
active: Potency [3] 40.7 µM

COc1ccc(C(C)=O)cc1
inactive: Potency [1] | Potency [2] | Potency [3] | Potency [4]

CCCOCC(C)O (stereo not given)
inactive: Potency [1] | Potency [2] | Potency [3] | Potency [4]

CCOC(=O)C1=C(C)NC(C)=C(C(=O)OC)C1c1cccc(Cl)c1Cl (stereo not given)
inactive: Potency [1] | Potency [2] | Potency [3] | Potency [4]

C[Si](C)(CCCN)O[Si](C)(C)CCCN
inactive: Potency [1] | Potency [2] | Potency [3] | Potency [4]

CC(=O)C(=O)CC(C)C
inactive: Potency [1] | Potency [2] | Potency [3] | Potency [4]

CCCCCCCCCCCCCCCCCCOCCO
inactive: activity, negative = inhibition [1] 0.0969% [at 23.6 µM] | activity change, negative = inhibition [2] 1.34% [at 23.6 µM] | activity change, negative = inhibition [3] -1.79% [at 23.8 µM] | activity change, negative = inhibition [4] 0.112% [at 23.6 µM]

COCCOCCOC
inactive: Potency [1] | Potency [2] | Potency [3] | Potency [4]

Clc1cc(Cl)nc(Cl)n1
inactive: Potency [1] | Potency [2] | Potency [3] | Potency [4]

N#CCCN(CCO)CCO
inactive: Potency [1] | Potency [2] | Potency [3] | Potency [4]

C[C@@H]1CN(c2c(F)c(N)c3c(=O)c(C(=O)O)cn(C4CC4)c3c2F)C[C@H](C)N1
inactive: activity, negative = inhibition [1] 1.94% [at 23.6 µM] | activity change, negative = inhibition [2] -2.1% [at 23.6 µM] | activity change, negative = inhibition [3] -0.604% [at 23.8 µM] | activity change, negative = inhibition [4] 0.841% [at 23.6 µM]

C=C(C)[C@H]1CC=C(C)C(=O)C1
inactive: Potency [1] | Potency [2] | Potency [3] | Potency [4]

CCC(=O)O[C@@H]1C[C@H]2CC[C@]1(C)C2(C)C
inactive: Potency [1] | Potency [2] | Potency [3] | Potency [4]

Cc1cc(CC(=O)O)n(C)c1C(=O)c1ccc(Cl)cc1
inactive: Potency [1] | Potency [2] | Potency [3] | Potency [4]

O=C(O)c1ccccc1OP(=O)(O)O
inactive: Potency [1] | Potency [2] | Potency [3] | Potency [4]

O=C(O)Cc1ccc2c(c1)C(=O)c1ccccc1CO2
inactive: Potency [1] | Potency [2] | Potency [3] | Potency [4]

CCCCCCCOC(=O)CCC
inactive: Potency [1] | Potency [2] | Potency [3] | Potency [4]

Cc1occc(=O)c1O
inactive: Potency [1] | Potency [2] | Potency [3] | Potency [4]

O=c1[nH]cnc2c1ncn2[C@H]1CC[C@@H](CO)O1
inactive: Potency [1] | Potency [2] | Potency [3] | Potency [4]

NCCOCCO
inactive: Potency [1] | Potency [2] | Potency [3] | Potency [4]

C=C(C)C(N)=O
inactive: Potency [1] | Potency [2] | Potency [3] | Potency [4]

Clc1nc2ccccc2s1
inactive: Potency [1] | Potency [2] | Potency [3] | Potency [4]

CC(C)c1ccc(C=O)cc1
inactive: Potency [1] | Potency [2] | Potency [3] | Potency [4]

O=C1OCCN1/N=C/c1ccc([N+](=O)[O-])o1
inactive: Potency [1] | Potency [2] | Potency [3] | Potency [4]

CCCCCCC(C)O (stereo not given)
inactive: Potency [1] | Potency [2] | Potency [3] | Potency [4]

CCCCCCCCCCCCCCCC[N+](C)(C)Cc1ccccc1
inactive: Potency [1] | Potency [4]
active: Potency [2] 82.2 µM and 32.3 µM and 38.9 µM | Potency [3] 46.2 µM and 57.4 µM

Cc1ccc(C=O)cc1C
inactive: Potency [1] | Potency [2] | Potency [3] | Potency [4]

CCCCNC(=S)NCCCC
inactive: Potency [1] | Potency [2] | Potency [3] | Potency [4]

CCCc1ncc(C(=O)O)s1
inactive: Potency [1] | Potency [2] | Potency [3] | Potency [4]

CCC(C)C1N=C(C)C(C)S1 (stereo not given)
inactive: Potency [1] | Potency [2] | Potency [3] | Potency [4]

O=c1[nH]cnc2c1ncn2[C@@H]1O[C@H](CO)[C@@H](O)[C@H]1O
inactive: Potency [1] | Potency [2] | Potency [3] | Potency [4]

CCCCCC(C)O (stereo not given)
inactive: Potency [1] | Potency [2] | Potency [3] | Potency [4]

O=C(O)c1ccccc1Nc1cc(Cl)ccc1C(=O)O
inactive: activity, negative = inhibition [1] 1.23% [at 23.6 µM] | activity change, negative = inhibition [2] 2.19% [at 23.6 µM] | activity change, negative = inhibition [3] 2.35% [at 23.8 µM] | activity change, negative = inhibition [4] 0.168% [at 23.6 µM]

C=C(C)[C@@H]1CC=C(C)CC1
inactive: Potency [1] | Potency [2] | Potency [3] | Potency [4]

CCOC(=O)[C@H](C)O
inactive: Potency [1] | Potency [2] | Potency [3] | Potency [4]

O=[N+]([O-])c1cc(C2CCCCC2)c(O)c([N+](=O)[O-])c1
inactive: Potency [1] | Potency [2] | Potency [3] | Potency [4]

OCC1CCCO1 (stereo not given)
inactive: Potency [1] | Potency [2] | Potency [3] | Potency [4]

Cn1c(=O)c2[nH]cnc2n(C)c1=O
inactive: Potency [1] | Potency [2] | Potency [3] | Potency [4]

O=C(O)C1=NN(c2ccc(S(=O)(=O)O)cc2)C(=O)C1
inactive: Potency [1] | Potency [2] | Potency [3] | Potency [4]

c1cnc2cc3c(cc2n1)C1CNCC3C1
inactive: Potency [1] | Potency [2] | Potency [3] | Potency [4]

c1ccc2c(c1)ccc1cc3c(ccc4ccccc43)cc12
inactive: Potency [1] | Potency [2] | Potency [3] | Potency [4]

NC(N)=S
inactive: Potency [1] | Potency [2] | Potency [3] | Potency [4]

Cc1c(Cl)c(=O)oc2cc(O)ccc12
inactive: Potency [2] | Potency [4]
active: Potency [1] 35.6 µM | Potency [3] 71 µM

CCCCCCOc1cc(C)c(O)c(C)c1C
inactive: Potency [1] | Potency [2] | Potency [3] | Potency [4]

O=C(O)c1cccc(Cl)c1Cl
inactive: Potency [1] | Potency [2] | Potency [3] | Potency [4]

CC1(C)COCN1
inactive: Potency [1] | Potency [2] | Potency [3] | Potency [4]
